Mcl1-Noxa inh: Mcl-1/Noxa interaction inhibition. Q07820. TR-FRET Mcl-1/Noxa peptide binding, 2 h. inhibition, % at 21.7 µM. 220,000 compounds, 1.5% hits;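 active = compounds that cut the protein-peptide binding signal by more than 50% relative to plate controls in a single-dose test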;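 also: His-tagged Mcl-1 with rhodamine Noxa BH3 peptide and terbium anti-His antibody; 0% = Mcl-1 plus Noxa peptide wells and 100% = peptide-only wells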
Target sequence (Q07820 whole entry, looked up): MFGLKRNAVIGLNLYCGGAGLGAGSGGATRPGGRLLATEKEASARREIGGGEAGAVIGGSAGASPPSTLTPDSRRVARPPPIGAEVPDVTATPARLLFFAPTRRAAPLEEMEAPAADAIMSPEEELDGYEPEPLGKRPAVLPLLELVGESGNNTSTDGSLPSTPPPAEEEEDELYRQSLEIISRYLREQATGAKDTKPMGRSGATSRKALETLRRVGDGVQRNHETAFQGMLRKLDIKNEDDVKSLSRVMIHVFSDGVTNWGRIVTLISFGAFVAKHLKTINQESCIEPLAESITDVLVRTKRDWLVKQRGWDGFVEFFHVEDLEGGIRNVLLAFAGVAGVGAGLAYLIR
GLD-1 RNA inh: GLD-1-TGE RNA interaction inhibition (C. elegans); 320,000 compounds, 0.44% hits; inhibition, % at 5.96 µM; Q17339; purified GLD-1 + fluorescein TGE RNA, fluorescence polarization;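 active = percent inhibition above a per-plate cutoff, the plate mean of test compounds plus 3 SD, cut at about 30% in these data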;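 also: 0% = DMSO wells with GLD-1 and probe and 100% = wells lacking GLD-1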
Bcl-xL primary: inhibitors of human Bcl-xL; Q07817; GST-Bcl-xL / FITC-Bim BH3 peptide fluorescence polarization; inhibition, % at 10.9 µM; 320,000 compounds, 0.7% hits; AID 2129;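 active = inhibition above the mean of all tested compounds plus 3 SD, cutoff set per campaign, cut at about 30% in these data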;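 also: 0% = DMSO wells and 100% = unlabeled Bim-BH3 peptide competitor; inhibitors lower millipolarization by displacing the labeled peptide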
Target sequence (Q07817 whole entry, looked up): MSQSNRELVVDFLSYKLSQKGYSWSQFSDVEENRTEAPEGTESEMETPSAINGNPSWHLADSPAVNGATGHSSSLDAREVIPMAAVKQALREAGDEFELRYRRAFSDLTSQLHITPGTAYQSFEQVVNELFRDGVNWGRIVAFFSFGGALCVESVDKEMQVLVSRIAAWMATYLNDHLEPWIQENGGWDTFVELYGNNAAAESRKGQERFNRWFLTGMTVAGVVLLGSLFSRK
Mcl1 Bid PPI: disrupts binding of human Mcl-1 to Bid peptide; Q07820; TR-FRET Mcl-1/Bid-Dy647 peptide binding, 1536-well; inhibition, % at 21.7 µM; 220,000 compounds, 0.97% hits;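 active = compounds that cut the binding signal by more than half at the single screening dose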;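 also: His-tagged Mcl-1 with europium anti-His antibody binding Bid BH3 peptide; 0% = Mcl-1 plus peptide wells and 100% = peptide-only wells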
MCL1 BIM primary: MCL1-BIM-BH3 interaction inhibition (human). Q07820. GST-MCL1 / FITC-Bim-BH3 fluorescence polarization. inhibition, % at 10.9 µM. 320,000 compounds, 0.68% hits;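 active = inhibition above the mean inhibition of all tested compounds plus 3 SD, set per campaign, cut at about 40% in these data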;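 also: 0% = DMSO wells and 100% = unlabeled Bim-BH3 peptide control; higher means more loss of mP so more displacement of Bim peptide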
Bim-Mcl-1: inhibitors of Bim-Mcl-1 interaction, human | Bead-based flow cytometry, Bim peptide-Mcl-1 binding | Q07820 | 190,000 compounds, 0.1% hits | inhibition, % at 10 µM; in the data active = inhibition above about 40%;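 also: 0% = no compound tracer wells and 100% = peptide blocker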
* = called active by the depositor; / = no result given. In the library only some 2.3% were active in any assay of this set; here they are far more common.

SMILES | Mcl1-Noxa inh | GLD-1 RNA inh | Bcl-xL primary | Mcl1 Bid PPI | MCL1 BIM primary | Bim-Mcl-1
COc1ccc(Cl)cc1Nc1nc(-c2sc(NC(=O)c3ccccc3)nc2C)cs1 | 32 | 2 | -6 | 70* | -16 | -2
Cc1ccc(NC(=O)/C(=C\c2ccc([N+](=O)[O-])cc2)NC(=O)c2ccccc2)cc1 | 4 | 2 | 4 | -13 | -3 | -2
COc1ccc(NC(=S)NN2C(C)CCCC2C)cc1 (stereo unspecified) | 52* | 1 | 4 | 42 | 39 | -9
CCCNC(=O)c1ccc(Cn2cc(-c3ccc(OC)cc3)nc2C(C)N)cc1 (stereo unspecified) | / | -1 | -2 | / | 2 | /
C=C(C)Cn1c(Sc2nnc(C)s2)nc2c1c(=O)[nH]c(=O)n2C | -17 | 1 | 3 | 89* | 1 | 0
CC1(C)CCC[C@]2(C)C(CS(=O)c3ccccc3)=C(C=O)CC[C@@H]12 (stereo partly specified) | / | 3 | 8 | / | 4 | /
C=CCn1c(=S)[nH]c2sc3c(c2c1=O)CCC3 | 56* | / | / | -56 | / | -4
COc1ccccc1N1CSC2=C(C#N)C(c3ccc(SC)cc3)CC(=O)N2C1 (stereo unspecified) | 83* | -10 | -15 | 2 | -14 | 8
CCCCC(=O)Nc1ncc(S(=O)(=O)c2ccc([N+](=O)[O-])cc2)s1 | / | -5 | 0 | / | -6 | /
CC(OC(=O)CCN1C(=O)C2CC=CCC2C1=O)C(=O)c1ccc(F)cc1 (stereo unspecified) | / | -1 | 0 | / | -4 | /
NC(=O)C1CCCN(S(=O)(=O)c2ccc3ccccc3c2)C1 (stereo unspecified) | / | 9 | 1 | / | 4 | /
CC(=O)NC(=S)Nc1ccc(NC(=S)NC(=O)/C=C/c2ccco2)cc1 | 66* | 1 | 6 | 44 | 2 | /
Cc1ccc(C)c(OC(=O)CN2C(=O)c3ccccc3C2=O)c1 | / | 0 | 0 | / | -11 | /
CCOC(=O)CC(=O)CSc1nc(CC)c(C)cc1C#N | 18 | -4 | -6 | -13 | -3 | /
COc1ccc(/C=C2\SC(N)=NC2=O)cc1Br | / | -11 | 3 | / | 23 | /
N#Cc1cc(C(=O)c2cc(F)ccc2O)cn(-c2nccs2)c1=O | 27 | 11 | 38* | -41 | -1 | 0
Cc1ccc(C(=O)NCC(=O)Nc2ncccc2C)s1 | / | -3 | 6 | / | 2 | /
Cc1cccc(/C=C(\C#N)C(=O)Nc2ccccn2)c1 | / | 25 | 37* | / | 35 | /
O=C1c2cccc3cccc(c23)C(=O)N1/N=C/c1ccc(O)cc1O | 60* | 0 | 9 | 28 | 2 | -3
COc1ccc2nc(NC(=O)/C=C/c3ccc4c(c3)OCO4)sc2c1 | 0 | -1 | 5 | 51* | 17 | 1
CCOc1ccc(N2C(=O)CC(N(CCc3ccc(S(N)(=O)=O)cc3)C(C)=O)C2=O)cc1 (stereo unspecified) | 7 | 1 | 3 | 7 | -5 | /
COc1ccc(/C=N/Nc2nc(C)cc(-c3ccccc3)n2)c(OC)c1 | / | -1 | 4 | / | 6 | /
O=C(CCC(=O)c1cccs1)Nc1ncccc1O | / | 3 | 13 | / | 20 | /
N=c1c[n+](N2CCOCC2)[n-]o1 | 7 | 0 | 0 | 56* | 0 | 0
Cc1ccc2c(c1)c(C1=NC(=S)NC1=O)c(O)n2C | 55* | -6 | 8 | 26 | 2 | 0
SMILES | Mcl1-Noxa inh | GLD-1 RNA inh | Bcl-xL primary | Mcl1 Bid PPI | MCL1 BIM primary | Bim-Mcl-1
NS(=O)(=O)c1ccc(-c2ccc(/C=C3\SC(=S)N(C4CCS(=O)(=O)C4)C3=O)o2)cc1 (stereo unspecified) | 79* | -68 | -40 | 51* | -58 | /
Cc1ccc(NC(=O)c2ccc3ncsc3c2)cc1S(=O)(=O)N(C)C | 48 | 5 | 3 | 67* | 3 | /
Cn1cc(CN2CCCC(CO)(Cc3cccc(Cl)c3)C2)cn1 (stereo unspecified) | 68* | -5 | -3 | -33 | 0 | -3
CCCc1cc(=O)[nH]c(SCC(=O)c2c(C)[nH]c3ccccc23)n1 | 11 | -4 | -2 | 76* | -2 | /
COc1cc(/C=N/NC(=O)c2cc(-c3ccc4c(c3)OCO4)n[nH]2)ccc1O | 55* | 5 | 5 | 1 | 16 | 9
COc1ccc(C(O)(CCC(C)C)C(CN2CCOCC2)c2ccc(Cl)cc2)cc1 (stereo unspecified) | / | 10 | 7 | / | 7 | /
COC(=O)CSc1n[nH]c(-c2cccnc2)n1 | 16 | 0 | 8 | -2 | 5 | -2
COc1ccc(CCNC(=O)CCNS(=O)(=O)c2ccc3c(c2)CCN3C(C)=O)cc1OC | -7 | 3 | 5 | 58* | 2 | -3
COc1cc(OC)c2cc(C(=O)N[C@H](C(=O)N3CCC[C@H]3C(=O)O)C(C)C)n(C)c2c1 | / | -10 | 8 | / | 9 | /
CC(=O)N1CCc2cc(S(=O)(=O)CCC(=O)NCc3ccc(F)cc3)ccc21 | / | 0 | 2 | / | -4 | /
O=C(CN1CCN(Cc2ccccc2)C1=O)NCc1ccc(Cl)cc1 | -15 | -1 | 4 | -33 | 1 | -2
CC(C)=CC(=O)N1CC[C@@H](N2CCN(c3ccccc3F)CC2)[C@H](O)C1 | / | 1 | 2 | / | 2 | /
O=C1C(Cl)=C(Nc2ccccc2O)C(=O)N1c1ccccc1 | 70* | -3 | 5 | -4 | 4 | 13
N#Cc1c(N2CCN(c3ccc(F)cc3)CC2)nc(N)c2c(N)nc3c(c12)CC(=O)N3C1CC1 | 55* | / | / | -6 | / | 4
Cc1cccc(NC(=O)c2ccccc2Br)n1 | 9 | 5 | 4 | -32 | 0 | -2
O=C(N/N=C/c1cccc([N+](=O)[O-])c1)c1cccs1 | 16 | -2 | -1 | 7 | 0 | 71*
CCc1nn2c(=O)cc(COc3ccc(/C=C4\C(=N)N5N=C(C)SC5=NC4=O)cc3)nc2s1 | 77* | 2 | 8 | -49 | 16 | 2
Cc1oc2cc3oc(=O)c(CCC(=O)NCCN4CCOCC4)c(C)c3cc2c1C | / | -5 | 3 | / | 3 | /
O=C1c2cccc3cccc(c23)C(=O)N1c1ccc(O)cc1 | / | -5 | 4 | / | 5 | /
Cc1cc(-c2nn(-c3ccccc3)cc2/C=C2\SC(N)=NC2=O)ccc1OC(C)C | -3 | -1 | -3 | 0 | -5 | 94*
CCCn1c(O)c(N=NC(=O)CNC(=O)/C=C/c2ccc(OC)cc2)c2ccccc21 | / | -4 | 7 | / | 2 | /
CC(=O)Nc1ccc(-c2sc(Nc3cccc4ccccc34)n[n+]2-c2ccccc2)cc1 | / | -3 | 1 | / | -1 | /
CCn1nc(C)c(NC(=O)/C=C/c2ccc(OC)c(COc3ccc(Cl)cc3Br)c2)c1C | -3 | 7 | 3 | 64* | 5 | -1
CC1(C(=O)N2CCN(c3ccc([N+](=O)[O-])cc3)CC2)CC1(Cl)Cl (stereo unspecified) | / | 64* | 7 | / | 4 | /
O=c1c2ccccc2nc(COc2ccccc2)n1/N=C/c1cn[nH]c1-c1ccccc1 | -14 | 6 | 7 | 56* | 3 | -5
CC(=O)c1ccc(S(=O)(=O)N2CCN(CC(=O)NC(=O)NC3CCCCC3)CC2)cc1 | / | 3 | -5 | / | -8 | /
COc1ccc(-c2ccc(-c3noc(-c4ccccc4F)n3)c(OC)n2)cc1 | / | / | / | 56* | / | 2
COCCCNC(=O)c1ccc(CS(=O)(=O)Cc2cccc(C)c2)o1 | 11 | -2 | 4 | -1 | 1 | 0
O=C(NCCc1ccccn1)c1nc(Cn2cc(Br)cn2)no1 | / | -3 | -1 | / | -2 | /

Assay outcomes (PubChem)
